Source: PubChem BioAssay
Where “and” joins values, the source holds several entries; their conditions need not be identical. Equal values may be shown once. For some assays here: Results with a measured potency or affinity are listed apart. A structure can be active in one record and inactive in another. Calls of active or inactive are those of the source.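 Rule for the calls, unless noted: active = thallium flux through the channel raised or lowered by more than 3 SD from vehicle-only wells, actives on both sides; inactive = the rest.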

Assays:
[1] = polyglutamine-triggered caspase-3 activation inhibitors, cell-based (AID 1583); details: polyglutamine-induced caspase-3 activation, cell assay; stronger effect = higher value;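 tested at 10 µM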
[2] = suppressors of polyQ aggregation in yeast, 75Q-TubU reporter (AID 1593); details: Yeast 75Q polyglutamine aggregation reporter
[3] = rescue of polyQ-huntingtin neuronal dysfunction in worms, whole organism, C. elegans mechanosensory neurons, N-terminal huntingtin (AID 1599); details: touch response, stronger effect = higher value
[4] = inhibitors of mitochondrial cytochrome c release, biochemical, purified mitochondria (AID 1603); details: stronger effect = lower value;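 note: mouse liver mitochondria challenged with calcium chloride; signal normalized to the plate average as 100%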
[5] = inhibitors of polyQ protein aggregation (AID 1604); details: polyglutamine-induced protein aggregation inhibition assay; stronger effect = higher value; tested at 2.5 µM
[6] = enhancers of glutamate uptake in motor neurons, MN-1 cell line (AID 1612); details: MN-1 motor neuron cells, stronger effect = higher value;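 note: tested at 1 µM final; 0% = mean of DMSO vehicle wells on each plate; positive means more glutamate uptake than control and negative means less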
[7] = suppressors of polyglutamine aggregation in yeast, 75Q-TubH (AID 1616); details: S. cerevisiae 75Q-TubH polyglutamine aggregation suppression; stronger effect = higher value
[8] = hESC survival regulators, cell-based (AID 493140; call rule not given here;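 note: cells exposed to compounds for four days before counting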); details: human embryonic stem cell survival screen; stronger effect = higher value
[9] = viability rescue of complex I mutant cybrids, primary screen, cell-based, galactose medium, ATP luminescence (AID 1645843;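 active = z-score of at least 1.8 in each of two replicates, scored against plate mean and spread of sample wells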;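 note: positive z means more ATP and so rescue of galactose-driven cybrid death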); details: complex I mutant cybrid cells, 72 h, stronger effect = higher value
F380Y/beta1 = experiment: modulators of BK channel variants, profiling panel, selectivity assay, cell-based, U2OS BacMam, thallium flux, beta subunits (AID 1259406); details: at 30 µM;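 note: initial slope of Thallos dye fluorescence rise after thallium is added; log ratio against the mean of 0.3% DMSO vehicle wells on the same plate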
F380Y/beta2Delta = experiment: as above; details: at 30 µM
F380Y/beta4 = experiment: as above; details: at 30 µM
[10] = molecular target: Calcium-activated potassium channel subunit alpha-1 (Homo sapiens) + Leucine-rich repeat-containing protein 26 (Homo sapiens) (UniProt Q12791+Q2I0M4); experiment: as above; details: F380Y/Slo1WT/gamma1, at 30 µM
R275C = experiment: as above; details: at 30 µM
R275C/beta1 = experiment: as above; details: at 30 µM
R275C/beta2Delta = experiment: as above; details: at 30 µM
R275C/beta4 = experiment: as above; details: at 30 µM
R275C/Slo1WT/beta2 = experiment: as above; details: at 30 µM
[11] = modulation of C. elegans fzo-1 (AID 1259413; call rule not given here;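 note: fzo-1 mutant C. elegans worms in liquid wells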); details: C. elegans fzo-1 modulator screen, mean read-out; stronger effect = higher value
[12] = test system: Neuropilin-2 / VEGF-C interaction (human); experiment: inhibitors of NRP2–VEGF-C binding, biochemical, microplate binding format, z-score (AID 743281; call rule not given here); details: microplate NRP2/VEGF-C binding assay; stronger effect = lower value

Chain of Calcium-activated potassium channel subunit alpha-1 (Homo sapiens) + Leucine-rich repeat-containing protein 26 (Homo sapiens) (Q2I0M4 whole entry, looked up, one chain of several): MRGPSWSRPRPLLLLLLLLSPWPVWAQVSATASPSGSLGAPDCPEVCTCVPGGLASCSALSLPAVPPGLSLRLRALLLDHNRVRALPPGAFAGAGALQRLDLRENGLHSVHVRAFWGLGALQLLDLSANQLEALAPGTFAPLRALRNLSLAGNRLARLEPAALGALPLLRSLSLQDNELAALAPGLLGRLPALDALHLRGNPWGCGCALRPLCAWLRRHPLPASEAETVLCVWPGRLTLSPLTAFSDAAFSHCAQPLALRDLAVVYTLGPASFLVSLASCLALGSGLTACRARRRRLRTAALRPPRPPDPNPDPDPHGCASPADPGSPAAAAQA

| Compound | inhibition [1] [%] | score [2] | rescue above control [3] | cytochrome c release ratio [4] | inhibition of aggregation [5] [%] | glutamate uptake change [6] [%] | aggregation suppression score [7] | survival [8] | z-score [9] | log fold change Tl+ flux (F380Y/beta1) | log fold change Tl+ flux (F380Y/beta2Delta) | log fold change Tl+ flux (F380Y/beta4) | log fold change Tl+ flux [10] | log fold change Tl+ flux (R275C) | log fold change Tl+ flux (R275C/beta1) | log fold change Tl+ flux (R275C/beta2Delta) | log fold change Tl+ flux (R275C/beta4) | log fold change Tl+ flux (R275C/Slo1WT/beta2) | mean signal [11] | z-score [12] |
| --- | --- | --- | --- | --- | --- | --- | --- | --- | --- | --- | --- | --- | --- | --- | --- | --- | --- | --- | --- | --- |
| CN[C@@H]1[C@H](O)[C@H](NC)[C@H]2O[C@@]3(O)C(=O)C[C@@H](C)O[C@H]3O[C@@H]2[C@H]1O | 16.9 | 1.49 | 0.75 | 0.85 | 14.3 | -0.34 | 1.46 | 3.25 (inactive) | 0.84 (inactive) and 1 (inactive) | 0.00447 (inactive) | -0.0192 (inactive) | 0.0229 (inactive) | 0.021 (inactive) | 0.108 (active) | 0.0857 (inactive) | -0.00159 (inactive) | 0.0437 (inactive) | -0.0137 (inactive) |  |  |
| CC(=O)[C@H]1CC[C@H]2[C@@H]3C[C@H](C)C4=CC(=O)CC[C@]4(C)[C@H]3[C@@H](O)C[C@]12C |  |  |  |  |  |  |  | 6.42 (inactive) | -0.825 (inactive) | -0.00433 (inactive) | -0.0669 (inactive) | -0.0204 (inactive) | -0.019 (inactive) | -0.0356 (inactive) | 0.0813 (inactive) | 0.0373 (inactive) | -0.0699 (inactive) | -0.105 (inactive) | 277 (inactive) |  |
| O[C@@H](c1cc(C(F)(F)F)nc2c(C(F)(F)F)cccc12)[C@H]1CCCCN1 |  |  |  |  |  |  |  |  | -1.5 (inactive) | 0.529 (active) | 0.541 (active) | 0.648 (active) | 0.167 (active) | 0.256 (active) | 0.641 (active) | 0.366 (active) | 0.803 (active) | 0.107 (inactive) | 213 (inactive) |  |
| Cc1cccc(CN2CCN(C(c3ccccc3)c3ccc(Cl)cc3)CC2)c1 (stereo not drawn) | 7.71 | 1.9 | 1.73 | 0.33 | 63.4 | 17.6 | 1.86 | 3.33 (inactive) | -1.5 (inactive) | -0.208 (active) | 0.0401 (inactive) | -0.141 (active) | -0.0345 (inactive) | 0.00971 (inactive) | -0.0498 (inactive) | 0.0052 (inactive) | -0.091 (inactive) | -0.00698 (inactive) | 222 (inactive) |  |
| CN(C)c1ccc(O)c2c1C[C@H]1C[C@H]3[C@H](N(C)C)C(=O)C(C(N)=O)=C(O)[C@@]3(O)C(=O)C1=C2O | -8.86 | 0.98 | 0 | 0.25 | 88.9 | 5.89 | 0.425 | 9.58 (inactive) | -1.26 (inactive) and 2.96 (active) | 0.00506 (inactive) | 0.045 (inactive) | 0.0112 (inactive) | 0.0283 (inactive) | -0.0348 (inactive) | -0.00562 (inactive) | -0.0532 (inactive) | -0.0291 (inactive) | -0.0415 (inactive) |  |  |
| C[C@H](CCC(=O)O)[C@H]1CC[C@H]2[C@@H]3C(=O)C[C@@H]4CC(=O)CC[C@]4(C)[C@H]3CC(=O)[C@]12C |  |  |  |  |  |  |  |  |  | -0.0273 (inactive) | 0.00244 (inactive) | -0.0104 (inactive) | -0.0617 (inactive) | -0.000869 (inactive) | -0.0193 (inactive) | -0.00319 (inactive) | 0.0134 (inactive) | -0.0176 (inactive) | 247 (inactive) | -0.00555 (inactive) |
| COc1cc(NC(C)CCCN)c2ncccc2c1 (stereo not drawn) | 18.8 | 1.79 | 0 | 0.68 | 78.1 | -1.37 | 1.22 | 5.33 (inactive) | -1.43 (inactive) and -2.4 (inactive) | -0.102 (inactive) | -0.141 (active) | -0.0853 (inactive) | -0.0425 (inactive) | -0.164 (active) | 0.0817 (inactive) | 0.0117 (inactive) | 0.0128 (inactive) | -0.0635 (inactive) | 225 (inactive) |  |
| C[C@]12CCC(=O)C=C1CC[C@@H]1[C@@H]2[C@@H](O)C[C@@]2(C)[C@H]1CC[C@]2(O)C(=O)CO |  |  |  |  |  |  |  | 5.5 (inactive) | 0.565 (inactive) and 0.385 (inactive) and -0.22 (inactive) | 0.0243 (inactive) | 0.0274 (inactive) | 0.00205 (inactive) | -0.00874 (inactive) | -0.0265 (inactive) | -0.0128 (inactive) | 0.0134 (inactive) | -0.0399 (inactive) | 0.0266 (inactive) | 278 (inactive) |  |
| C[C@]12CCC(=O)C=C1CC[C@@H]1[C@@H]2[C@@H](O)C[C@@]2(C)[C@H]1CC[C@]2(O)C(=O)COC(=O)CCC(=O)O |  |  |  |  |  |  |  |  | -0.315 (inactive) | -0.0186 (inactive) | 0.00491 (inactive) | 0.0128 (inactive) | 0.0102 (inactive) | 0.0834 (inactive) | 0.0319 (inactive) | 0.0103 (inactive) | -0.0484 (inactive) | -0.0271 (inactive) | 257 (inactive) |  |
| C[C@H]1C[C@@H]2[C@H]([C@@H](O)C[C@@]3(C)[C@H]2CC[C@]3(O)C(=O)CO)[C@@]2(C)C=CC(=O)C=C12 |  |  |  |  |  |  |  | 11.9 (inactive) | -0.075 (inactive) and 0.335 (inactive) | 0.0255 (inactive) | 0.00102 (inactive) | -0.0167 (inactive) | -0.0378 (inactive) | -0.0399 (inactive) | -0.0807 (inactive) | 0.0437 (inactive) | -0.00754 (inactive) | 0.0152 (inactive) | 290 (inactive) |  |
